Records with an inconclusive call do not appear. Where a call stands in place of a potency, no number is given. Activity calls are given as the source filed them. Calls follow the shape of the full dose curve.
assay: Natriuretic polypeptide receptor (hNpr1) antagonism - Pilot counterscreen GloSensor control cell line (AID 1347045); settings: HEK293 cGMP GloSensor cells, SNP-stimulated luminescence, 20 min; series mostly up to 38.3 µM
Procedure: F. Fan, B. F. Binkowski, B. L. Butler, P. F. Stecha, M. K. Lewis, K. V. Wood, Novel genetically encoded biosensors using firefly luciferase. ACS Chem Biol 3, 346-351 (2008).
PROTOCOL TABLE (as described by Inglese J, Shamu CE and Guy RK. 2007)
SEQUENCE No. (e.g., 1, 2, 3, etc.); […] (e.g., Cells, Incubation, Reagent, etc.); VALUE and DESCRIPTION.
1. Cells. Seed 1500 HEK293 cGMP-sensor cells per well in 4uL into Greiner 1536-well white/solid bottom high base, TC plates.
2. Incubation. Incubate plated cells at 37C in 5% CO2, 95% RH overnight.
3. Reagent. Add 1uL per well GloSensor reagent from Promega (2% final concentration) or CO2 independent media vehicle control to respective columns of Greiner 1536-well plates.
4. Incubation. Incubate plated cells at room temperature for 2 h, protect from light.
5. Compounds. Library compounds and DMSO vehicle control added at 23nL per well, transferred by Pin Tool.
6. Incubation. Incubate plated cells for 30 min. at room temperature, protect from light.
7. Detector. GloSensor baseline pre-read luminescence measured using CCD-based camera (Viewlux).
8. Compound. Add 1uL of sodium nitroprusside (SNP) to 50 uM final concentration to stimulate soluble guanylyl cyclase (GC) or CO2 independent media as vehicle control.
9. Incubation. Incubate treated cells at room temperature for 20 min., protect from light.
10. Detector. GloSensor post-SNP luminescence measured using CCD-based camera (Viewlux).
NOTES (numbers refer to Sequence numbers above; values are from representative experiments)
1. HEK293 cells expressing GIP/pGS-40F were grown to 85-95% confluence (48-72 h) in T175 culture flasks (CO2 independent media supplemented with 10% FBS, 1% Pen/Strep antibiotics, and 1 ug/mL puromycin). Trypsinize and harvest cells from T175 culture flasks and filter through 40 um cell strainer. Cells counted with Invitrogen Countess (30,000,000 - 50,000,000 cells/flask).
2. Cells incubated for 24 h. at 37C in 95% RH incubator with metal lid having gas-exchange holes.
3. Prepare GloSensor Reagent (Promega): Reconstitute GloSensor luciferase substrate by adding 8.2mL Hepes buffer to 250mg substrate, mix well, protect from light and stored at -80C. Prepare a fresh 12% GloSensor solution in CO2 independent supplemented plating media (see above). Mix well and store at ambient temperature, protected from light. 1uL 12% GloSensor Luciferase Reagent added (2% final concentration) to respective columns of 9 x 1536-well Greiner plate with BioRaptr, 1uL CO2 independent plating media added to respective columns as vehicle control with BioRaptr.
4. Cells incubated for 2 h. at ambient temperature, protected from light with metal lid having gas-exchange holes.
5. 23nL of LOPAC128 library compounds (7 plates) or DMSO vehicle control transferred to 9 Greiner white/solid bottom high base, TC plates in 7 interplate 1:5 titrations (see Yasgar, A. et al. 2008) with Pintool. Two of the 9 plates are DMSO-only in compound field at beginning and end of compound library-treated plates.
6. Cells incubated for 30-50 min. at ambient temperature protected from light with metal lid having gas-exchange holes.
7. Read GloSensor + Antagonist/Compound baseline Luminescence on the ViewLux [Exposure, 30 s; Gain, High; Speed, Slow; Binning, 2X]
8. SNP solution prepared at 500 mM (in H2O) stock concentration. From this a working dilution was prepared at 300 uM in CO2 Independent media. 1uL of 300 uM SNP (50 uM final concentration) or CO2 Independent media vehicle control dispensed into respective columns of 9 x Greiner 1536-well white/solid bottom, tissue culture plates with BioRaptr.
9. Cells incubated for 20 min. at ambient temperature, protected from light with metal lid having gas-exchange holes.
10. Read final luminescence on the ViewLux. [Exposure, 30 s; Gain, High; Speed, Slow; Binning, 2X.]
[…]
Potency is read from the fitted curve at half-maximal effect.

SMILES	Potency
NC(=S)c1ccc[n+]([C@@H]2O[C@@H](COP(=O)([O-])OP(=O)(O)OC[C@H]3O[C@@H](n4cnc5c(N)ncnc54)[C@H](OP(=O)(O)O)[C@@H]3O)C(O)C2O)c1 (stereo not given in full)	inactive
CN1CCC[C@H]1c1cccnc1	inactive
CCNC(=O)[C@H]1O[C@@H](n2cnc3c(N)nc(NCCc4ccc(CCC(=O)O)cc4)nc32)[C@H](O)[C@@H]1O	inactive
CC(C)ON([C@@H](C(=O)NO)C(C)C)S(=O)(=O)c1ccc(-c2ccccc2)cc1	inactive
Cc1ccc(S(=O)(=O)/C=C/C#N)cc1	9.27 µM (active)
CNC(=O)[C@H]1O[C@@H](n2cnc3c(NCc4cccc(I)c4)ncnc32)[C@H](O)[C@@H]1O	inactive
C=CC(C)=C[C@@]1(C)SC(=O)C(C)=C1O	inactive
CN1CCc2cc(O)c(O)cc2C(c2ccccc2)C1 (stereo not given)	inactive
NCCSSCCN	inactive
NC(CCCP(=O)(O)O)C(=O)O (stereo not given)	inactive
CCN1/C(=C/C(C)=O)Sc2ccc(OC)cc21	inactive
COc1cc(C(O)CO)ccc1OS(=O)(=O)O (stereo not given)	inactive
OC[C@H]1O[C@@H](n2cnc3c(NC4CCCC4)ncnc32)[C@H](O)[C@@H]1O	inactive
N=C(N)SCCc1ccc(CCSC(=N)N)cc1	inactive
CCCCC#Cc1nc(NC)c2ncn([C@@H]3O[C@H](CO)[C@@H](O)[C@H]3O)c2n1	inactive
CCOC(=O)N1CCN(/[N+]([O-])=N/Oc2ccc([N+](=O)[O-])cc2[N+](=O)[O-])CC1	5.21 µM (active)
CN(C)C(N)=NCCC[C@H](N)C(=O)O	inactive
O=C(O)c1cc(=O)c2c(Cl)cc(Cl)cc2[nH]1	inactive
CCCCCCCCCCCCCCCC(=O)NCC(COP(=O)([O-])OCC[N+](C)(C)C)OCC (stereo not given)	inactive
O=C(O)[C@@H]1C[C@@H](C(=O)O)N1	inactive

SMILES	Potency
Nc1nc(Cl)nc2c1ncn2[C@@H]1O[C@H](COP(=O)(O)OP(=O)(O)OP(=O)(O)O)[C@@H](O)[C@H]1O	inactive
CO/N=C(\C(=O)N[C@@H]1C(=O)N2C(C(=O)O)=C(COC(C)=O)CS[C@H]12)c1csc(N)n1	inactive
O=c1[nH]c2cc(Cl)c(Cl)cc2[nH]c1=O	inactive
CC1OC1P(=O)(O)O (stereo not given)	inactive
CN1[C@@H](CC(=O)c2ccccc2)CCC[C@H]1C[C@H](O)c1ccccc1	inactive
COc1ccc(/C=C/C(=O)Nc2ccccc2C(=O)O)cc1OC	1.85 µM (active)
CCCCN1CCC(n2c(=O)[nH]c3ccccc32)CC1	inactive
CNc1ncnc2c1ncn2[C@@H]1O[C@H](CO)[C@@H](O)[C@H]1O	inactive
CN1CC(=O)N/C1=N/C(=O)Nc1cccc(Cl)c1	inactive
Cc1ccccc1CNc1ncnc2c1ncn2C1OC(CO)C(O)C1O (stereo not given)	inactive
CN(C)CCCO[C@@H]1[C@H]2OC(C)(C)O[C@H]2O[C@@H]1[C@H](O)CO	inactive
CNC(=O)[C@H]1O[C@@H](n2cnc3c(NCc4ccc(N)cc4)ncnc32)[C@H](O)[C@@H]1O	inactive
Cc1ccc(O)c(N=Nc2ccccc2)n1	7.36 µM (active)
CCC1C(=O)OCC1Cc1cncn1C (stereo not given)	inactive
O=C(O)CC1CC(c2ccccc2)=NO1 (stereo not given)	inactive
CC(COc1ccc(/C=C/c2ccccc2)cc1)[N+](C)(C)C (stereo not given)	inactive
CC(C)Cc1ccc([C@H](C)C(=O)O)cc1	inactive
O=C1/C(=C/c2ccsc2)CC/C1=C\c1cccs1	1.47 µM (active)
C=CC(N)CCC(=O)O (stereo not given)	inactive
O=C(O)[C@@H]1C[C@H](C(=O)O)N1	inactive

— PubChem BioAssay (NCATS)
